D2 ag-1: Beta-Arrestin HTS for Positive Allosteric Modulators of the Human D2 Dopamine Receptor: Agonists. actives 0.084% (n = 360,000). DiscoveRx PathHunter D2 beta-arrestin, luminescence, 90 min; 100% = 57 uM dopamine signal. activation, % (concentration not given with the values). AID 624465, 2012. D(2) dopamine receptor (Homo sapiens), P14416; in the data active = activation above about 40%; inconclusive = between about 15% and that limit
Target sequence (P14416 whole entry, looked up): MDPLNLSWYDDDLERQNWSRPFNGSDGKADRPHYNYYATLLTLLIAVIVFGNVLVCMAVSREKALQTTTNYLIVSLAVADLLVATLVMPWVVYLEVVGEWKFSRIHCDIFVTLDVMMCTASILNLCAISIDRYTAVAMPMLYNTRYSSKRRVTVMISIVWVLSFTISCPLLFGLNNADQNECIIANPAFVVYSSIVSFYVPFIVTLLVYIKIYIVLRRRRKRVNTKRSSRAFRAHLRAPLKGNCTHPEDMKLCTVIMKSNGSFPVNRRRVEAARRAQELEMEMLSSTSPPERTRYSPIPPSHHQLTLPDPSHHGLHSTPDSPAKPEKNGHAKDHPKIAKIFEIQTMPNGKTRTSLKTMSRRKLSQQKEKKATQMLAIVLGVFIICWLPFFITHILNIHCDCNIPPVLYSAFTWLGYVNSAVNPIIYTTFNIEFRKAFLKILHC
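DiscoveRx PathHunter D2 beta-arrestin cells (2,100/well) attached overnight, then compound-stimulated 90 min at 37 C in HBSS/10 mM HEPES/0.1% Tween-20 buffer; beta-galactosidase complementation read by luminescence after 1 h at ambient temperature. Dopamine 57 uM final (EC100) as control.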
D2 ag-2: HTS Assay for Allosteric Agonists of the Human D2 Dopamine Receptor: Primary Screen for Agonists. HEK293 T-REx D2 cells, calcium flux agonist mode. actives 0.53% (n = 340,000). activation, % at 2 µM. D(2) dopamine receptor (Homo sapiens), P14416;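 active = activation over 3 SD above normal in the single-dose calcium agonist read, cut at about 30% in these data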; also: 0% is about no effect
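Agonism scored from kinetic calcium signal (1 read/sec, 180 s) following compound pin transfer, after a 10 s baseline. Cells: HEK293 Trex line expressing inducible D2 receptor coupled to calcium, dye-loaded after overnight culture at 30 C.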
D2 PAM-1: HTS Assay for Positive Allosteric Modulators of the Human D2 Dopamine Receptor: Primary Screen for Potentiators. D(2) dopamine receptor (Homo sapiens), P14416. AID 485347, 2010. HEK293 T-REx D2, calcium flux, EC20 dopamine potentiation. actives 0.34% (n = 340,000). potentiation, % at 10 µM;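 active = potentiation over 3 SD above the plate norm, cut at about 30% in these data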; also: 0% is about no effect
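Tetracycline-induced Hek293 Trex D2 cells, force-coupled to calcium, loaded with no-wash calcium dye. Compound added with 180 s kinetic read for agonism, then EC20 dopamine and a further 180 s read for potentiation.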
LDHA block: qHTS assay for inhibitors of human lactate dehydrogenase | actives 0.15% (n = 480,000) | activity change, % (values are at about 110 or 230 µM) | purified LDHA, NADH/diaphorase-resazurin fluorescence; hits give low values | AID 1347041, 2019 | L-lactate dehydrogenase A chain (Homo sapiens), P00338; in the data active = activity change below about -30%; inconclusive = mostly about -25% to -30%;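 also: plate controls were DMSO wells for no effect and wells without enzyme for full effect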
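Enzyme activity of human lactate dehydrogenase 5 (2 nM; 0.06 mM NADH, 0.2 mM pyruvate, 5 min, RT) is measured via a resazurin/diaphorase fluorescence readout of residual NADH.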
D2 PAM-2: Beta-Arrestin HTS for Positive Allosteric Modulators of the Human D2 Dopamine Receptor: Potentiators; D(2) dopamine receptor (Homo sapiens), P14416; DiscoveRx D2 beta-arrestin cells, luminescence, 90 min; 100% = 57 uM dopamine signal; potentiation, % (no concentration beside the values); actives 0.23% (n = 360,000); in the data active = potentiation above about 50%; inconclusive = mostly about 30% to 49%
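PathHunter beta-arrestin assay in DiscoveRx D2 cells. Compounds were added with an EC20 of dopamine (50 nM final) for 90 min at 37 deg C. Luminescence was read 1 h after detection reagent, with 57 uM dopamine as the EC100 control.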
D2 antag: HTS Assay for Allosteric Antagonists of the Human D2 Dopamine Receptor: Primary Screen for Antagonists; inhibition, % at 10 µM; AID 485344, 2010; actives 2% (n = 340,000); HEK293 TREx D2 cells, calcium flux, dopamine EC80; in the data active = inhibition above about 30%; inactive = below that, where a call was filed; also: 0% is about no effect
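Compounds are added to dye-loaded, induced HEK293 T-REx cells coupled to calcium release via D2; after a 3 min kinetic read an EC80 dopamine stimulus is given and fluorescence is recorded for 3 more min.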
The depositor's hits bear a star; ? = inconclusive; / = no result shown; ! = not confirmed by another sample. Shown are actives, neighbours in structure and some others; about 2.1% of the full set was active somewhere.

SMILES	D2 ag-1	D2 ag-2	D2 PAM-1	LDHA block	D2 PAM-2	D2 antag
N/C(=N\OS(=O)(=O)c1ccc(Cl)cc1)c1cccnc1	-1.1	-0.3	-1.4	-0.5	6.2	-5.4
C=CC[C@@H]1Cc2c(Br)ccc(Br)c2[C@@H](CC=C)N1	?	6.1	3.2	-14.4	12.0	-5.1
CSCCC(NC(=O)c1ccco1)C(=O)N1CCN(C(c2ccccc2)c2ccccc2)CC1 (stereo not given)	-1.3	-0.6	10.9	-9.5	-7.6	34.4*
COc1ccccc1SC(C)C(=O)NC1CCCC1 (stereo not given)	/	/	/	9.1	/	/
CCOc1ccc(N2CC(C(=O)Nc3ccccc3F)CC2=O)cc1 (stereo not given)	-3.1	-1.3	-3.2	-12.6	-6.1	33.7*
O=C(CN1C(=O)c2cccnc2Oc2ccc(Cl)cc21)NC1CCCCCC1	3.6	0.0	-9.0	-0.5	0.0	41.1*
CN(C)c1cccc(N=C2C=C(N3CCOCC3)CC(C)(C)C2)c1	-0.7	1.9	0.3	-31.3*	-22.4	5.8
CCn1nc(NC(=O)c2ccncc2)c2cc3cc(C)ccc3nc21	-2.8	-0.3	34.5*	3.9	-13.9	-2.9
Oc1ccccc1/C=N/Nc1nn[nH]n1	-0.5	0.2	5.8	-4.1	-4.9	-6.4
CC1(C)CC(=O)c2cc(C#N)c(SCc3cc4c(cc3Cl)OCO4)nc2C1	/	/	/	4.1	/	/
O=C(COc1ccc(Cl)cc1)N(CCCN1CCOCC1)c1nc2ccccc2s1	/	/	/	-7.7	/	/
COc1cc(CCc2ccccc2)c(C(=O)O)c(O)c1C/C=C(/C)CCC=C(C)C	0.8	/	/	-38.4*	/	/
O=C(CSc1nc2ccccc2[nH]1)Nc1c(F)c(F)c(F)c(F)c1F	5.7	0.1	43.0*	3.3	0.0	-7.2
O=C(CSc1nc2ccccc2[nH]1)Nc1c(F)cccc1F	-1.4	-1.0	14.7	-0.1	-3.0	-3.3
CCCCCn1c(CN2CCCCC2CC)nc2c1c(=O)n(C)c(=O)n2C (stereo not given)	0.0	-0.3	54.5*	-12.5	-4.4	3.6
CCN(CC)S(=O)(=O)c1ccc(Cl)c(NC(=O)COC(=O)c2cc(=O)c3ccccc3o2)c1	/	/	/	-7.4	/	/
COc1ccc(/C=C(/NC(=O)c2cccc([N+](=O)[O-])c2)C(=O)O)cc1OC	4.1	-0.2	-2.6	0.9	-4.2	55.6*
CCOc1ccc(NC(=O)CCN2CCN(C)CC2)cc1	3.4	0.0	17.7	-2.1	-5.6	-13.1
Cc1cccc(CNc2ccc(C(CC(N)=O)NC(=O)Cc3cccc4ccccc34)cc2[N+](=O)[O-])c1 (stereo not given)	-4.1	-0.5	1.8	-0.8	-4.0	33.8*
COc1ccc([N+](=O)[O-])cc1NC(=O)C(C)OC(=O)Cn1[nH]c(=O)c2ccccc2c1=O (stereo not given)	-6.1	-0.2	-1.4	-1.7	-6.0	35.8*
CCOc1ccccc1NC(=O)CSc1nnc2c(CC)c(C)nc(N)n12	-1.4	2.8	/	2.0	-4.8	35.2*
c1cc(CNCC2CCCO2)c2cc[nH]c2c1 (stereo not given)	/	/	/	3.8	/	/
C/C(=N\NC(=O)c1nnn(-c2nonc2N)c1CN1CCCCC1)c1ccccc1O	-5.6	-0.2	-3.7	-12.7	-6.5	30.1*
Cc1ccc(-c2csc(Nc3ccc(O)c(C(=O)O)c3)n2)cc1	/	/	/	-1.3	/	/
Cc1ccc(-c2noc(CCC(=O)NCCCN3CCN(c4ccc(F)cc4)CC3)n2)cc1	-0.5	0.5	-19.1	-0.7	-11.9	60.7*
SMILES	D2 ag-1	D2 ag-2	D2 PAM-1	LDHA block	D2 PAM-2	D2 antag
CCc1nnc(NC(=O)c2ccc(COc3ccccc3)o2)s1	-1.6	-1.0	29.9	-8.6	-3.3	-12.4
COc1cc(NC(=S)NC(=O)CCc2ccccc2)cc(OC)c1	3.5	1.5	4.0	-0.4	61.7*	-4.3
O=C(Nc1ccccc1N1CCOCC1)c1cccc(NS(=O)(=O)c2ccc(F)c(F)c2)c1	12.1	-0.5	-17.6	0.8	3.1	47.7*
COc1ccc(C2CC(=O)Nc3sc(C(=O)Nc4cccc(C(F)(F)F)c4)c(C)c32)cc1O (stereo not given)	/	/	/	22.3	/	/
Cc1cc2oc(C(=O)NCC(c3ccco3)N3CCOCC3)cc(=O)c2cc1Cl (stereo not given)	/	/	/	8.3	/	/
CCN1CCSc2ccc(C(=O)NCc3ccc(F)cc3)cc21	/	0.8	-27.2	-1.1	/	/
CCCC1(C(=O)OC)NC(c2cccc(F)c2)C2C(=O)N(CC)C(=O)C21 (stereo not given)	-4.2	1.1	-8.3	-8.1	-5.3	30.8*
COc1cc(CC(=O)Nc2cc(S(=O)(=O)N3CCCCC3)ccc2C)cc(OC)c1OC	/	/	/	3.9	/	/
O=C1CCCC/C1=C/Nc1cccc(C(F)(F)F)c1	-2.1	0.1	-0.4	-9.9	-2.7	33.9*
CC1CCCCC1NC(=O)CCNS(=O)(=O)c1cc(Br)cnc1N (stereo not given)	1.2	0.1	2.8	0.0	-6.5	32.9*
CN1CCN(c2c(/C=N/O)c3ccccc3n2C)CC1	0.4	-0.6	-7.1	-5.5	-4.1	10.5
CCN(CC)C(=O)CN(C1CCCCC1)S(=O)(=O)c1ccc(Br)cc1	/	/	/	-36.7*	/	/
Cc1ccc(/C=N/NC(=O)CSc2nnc(-c3ccc(Cl)cc3)n2-c2ccc(Cl)cc2)o1	14.5	0.7	-0.4	-2.6	83.5*	4.5
S=C(NCCc1ccccc1)N1CCn2cccc2C1c1cccnc1 (stereo not given)	-3.5	0.4	-17.2	-5.8	-18.6	37.3*
c1ccc(CN2CCN(Cc3cn4cccnc4n3)CC2)cc1	2.6	0.5	-9.9	-6.2	-10.2	8.5
CC(C)COC(=O)c1ccc2c(c1O)C(=O)c1ccccc1C2=O	12.7	-0.4	-0.7	13.0	61.6*	2.0
O=C(COc1ccc2c(c1)OCO2)Nc1ccc2c(c1)oc1ccccc12	1.6	0.0	-5.5	1.0	8.9	37.0*
COc1ccc(C)cc1NC(=O)c1cccc(-n2cccc2)c1	/	/	/	-6.7	/	/
CNC(=O)NC(=O)CCCN1CCN(c2oc(C3CC3)nc2C#N)CC1	/	/	/	6.0	/	/
Nc1cc(S(=O)(=O)O)ccc1S(=O)(=O)O	/	/	/	9.7	/	/

Compound activity: PubChem BioAssay, National Center for Advancing Translational Sciences (NCATS)
